Where a name gives a salt, the structure may show the parent alone. ± gives the standard deviation of the averaged measurements. Bounds are passed on as bounds.

For this assay, the system named is Toxoplasma gondii RH (in HFF). Put plainly: parasite growth relative to the screen mean (all compounds = 100%); higher = less inhibition of parasite growth. Particulars: 5 µM; 72 h; oxygen 21 %. In a few lines: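 Values give growth relative to the screen mean. The screen mean (all compounds) is set at 100%, and two screens were averaged. Compounds at 5 µM final were placed on confluent human foreskin fibroblasts, which were infected within 2 h with RH β-Gal–GFP Toxoplasma (MOI 1:5) and kept 72 h at 21% O2 before a CPRG β-Gal readout against in-plate standard curves.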
`N#Cc1ccccc1OCC(O)CNCCNC(=O)Nc1ccccc1` (stereo unspecified) came in with a parasite growth of 137 ± 18%.

Take `CN(CCc1ccc(Cl)c(Cl)c1)CC(O)COc1ccc(NS(C)(=O)=O)cc1` (stereo unspecified): the parasite growth came to 58.1 ± 4.3%.

For `COc1cc2ncnc(Nc3ccc(Oc4ccccc4)cc3)c2cc1OC`, the parasite growth amounted to 110 ± 20%.

Molecule `NC(=O)N1c2ccccc2CC(O)c2ccccc21` (stereo unspecified) [Licarbazepine] displayed a parasite growth of 122 ± 9.9%.

`Cc1ccc(Sc2cncc3sc(C(N)=O)cc23)cc1`: the parasite growth was 148 ± 2.4%.

`O=c1c(O)c(-c2ccc(O)c(O)c2)oc2cc(O)cc(O)c12` [Quercetin] returned a parasite growth of 180 ± 32%.

As to `CNC(=O)[C@H]1O[C@@H](n2cnc3c(NCc4cccc(I)c4)ncnc32)[C@H](O)[C@@H]1O`, the parasite growth was 117 ± 14%.

Take `O=C(/C=C/c1ccccc1)NC(NC(=S)Nc1cccc2cccnc12)C(Cl)(Cl)Cl` (stereo unspecified) [Salubrinal]: the parasite growth stood at 86.2 ± 17%.

`Oc1ccc(/C=C/c2cc(O)cc(O)c2)cc1` [Resveratrol]: the parasite growth came to 112 ± 56%.

The molecule `O=C(O)c1cc(O)c2ccc(Cl)cc2n1` [7-Chlorokynurenic acid] gave a parasite growth of 119 ± 9.9%.

Turning to `CCCCCCCCCCCCCCCCn1cc[n+](Cc2ccccc2)c1C`, the parasite growth is less than 0%.

Take `COc1ccc(-c2oc3cc(OC)ccc3c2C(=O)c2ccc(C#N)cc2)cc1`: the parasite growth stood at 81.1 ± 22%.

In turn, `CC(C)(C=O)Cc1cc(C(C)(C)C)c(O)c(C(C)(C)C)c1` registered a parasite growth of 199 ± 11%.

The molecule `CN1CCN(C2=Cc3ccccc3Oc3ccc(Cl)cc32)CC1` gave a parasite growth of 31.7 ± 7.6%.

`CCc1nn(CCCN2CCN(c3cccc(Cl)c3)CC2)c(=O)n1CCOc1ccccc1` [Nefazodone hydrochloride]: the parasite growth was determined as 139 ± 7.4%.

`O=C(O)CN1C(=O)c2cccc3cccc(c23)C1=O` [Alrestatin] had a parasite growth of 100 ± 26%.

For the origin of these results see the supplement of paper PMC4894684.
